{"source": "paper PMC4336329", "about": "(PLoS ONE, 2015)", "note": "The whole screen tested about 310,000 compounds, of which about 2,200 (0.71%) showed an effect of 50% or more. The effect is printed as a negative number. Shown is part of a subset that was picked to be rich in strong results."}
{"molecular_target": "human ether-à-go-go-related gene (hERG) potassium channel (human, UniProt Q12809)", "sequence (Q12809 whole entry, looked up)": "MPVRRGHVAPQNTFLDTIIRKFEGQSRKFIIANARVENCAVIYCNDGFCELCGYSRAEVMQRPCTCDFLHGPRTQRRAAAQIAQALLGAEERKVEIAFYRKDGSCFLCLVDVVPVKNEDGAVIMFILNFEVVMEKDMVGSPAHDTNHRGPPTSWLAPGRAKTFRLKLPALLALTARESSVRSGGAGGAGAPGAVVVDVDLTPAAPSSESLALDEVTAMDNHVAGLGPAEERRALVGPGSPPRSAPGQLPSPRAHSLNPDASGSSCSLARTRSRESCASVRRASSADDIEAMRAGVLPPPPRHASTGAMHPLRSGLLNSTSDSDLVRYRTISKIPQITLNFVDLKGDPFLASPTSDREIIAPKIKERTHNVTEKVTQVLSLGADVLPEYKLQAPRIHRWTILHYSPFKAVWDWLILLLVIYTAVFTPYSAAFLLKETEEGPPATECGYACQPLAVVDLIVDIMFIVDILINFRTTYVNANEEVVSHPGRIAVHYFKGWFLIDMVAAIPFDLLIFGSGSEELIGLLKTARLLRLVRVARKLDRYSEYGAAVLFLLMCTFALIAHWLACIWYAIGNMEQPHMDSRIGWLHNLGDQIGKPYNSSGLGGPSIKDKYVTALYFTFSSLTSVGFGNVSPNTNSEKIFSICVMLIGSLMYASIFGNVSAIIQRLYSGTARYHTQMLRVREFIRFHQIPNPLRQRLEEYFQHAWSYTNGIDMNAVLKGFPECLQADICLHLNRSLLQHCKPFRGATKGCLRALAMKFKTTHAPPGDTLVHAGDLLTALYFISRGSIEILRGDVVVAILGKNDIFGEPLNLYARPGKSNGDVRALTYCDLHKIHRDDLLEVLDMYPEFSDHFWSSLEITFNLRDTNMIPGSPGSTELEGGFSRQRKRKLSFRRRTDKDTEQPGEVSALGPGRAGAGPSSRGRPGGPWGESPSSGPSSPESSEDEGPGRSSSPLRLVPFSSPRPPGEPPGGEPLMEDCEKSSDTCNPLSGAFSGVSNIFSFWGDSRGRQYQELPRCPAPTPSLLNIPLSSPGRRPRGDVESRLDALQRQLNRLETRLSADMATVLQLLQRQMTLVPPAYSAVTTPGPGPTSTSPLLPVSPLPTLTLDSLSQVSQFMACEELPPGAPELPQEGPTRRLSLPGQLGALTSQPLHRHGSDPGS", "assay": "primary screen, population patch clamp on CHO cells stably expressing hERG; higher = less effect of the substance", "method": "Briefly, Chinese hamster ovary (CHO) cells stably expressing the hERG channel were dislodged from tissue culture flasks and dispensed into PPC plates. […] During the recording, background leak currents were estimated by a 100 ms step to -80 mV from an initial holding potential of -70 mV and subtracted from the subsequent current measurement. The campaign was conducted in two phases using slight differences in recording protocol. In the first phase, the initial voltage pulse used a 100 ms step to -30 mV from a holding potential of -70 mV, a 2 s conditioning step to +25 mV, and a 2 s test step to -30 mV. During the second phase of the screen, the potential during the conditioning step was raised to +45 mV. In both phases of the campaign, a secondary voltage pulse was applied using the same parameters as the second phase initial pulse. The initial and secondary pulses were applied in the absence of compound, and upon application of 1 μM and 10 μM test concentrations. Small molecule effects on hERG current density were quantified by […].", "units": {"hERG current change (%, negative = inhibition) at 1uM": "%"}}
{"compound": "COc1ccc(NS(=O)(=O)c2cccs2)cc1S(=O)(=O)N1CCOCC1", "hERG current change (%, negative = inhibition) at 1uM": 14.7}
{"compound": "COc1ccc(NC(=O)CSc2nnc(-c3ccoc3C)n2CCc2ccccc2)cc1", "hERG current change (%, negative = inhibition) at 1uM": 1.36}
{"compound": "COc1nnc(-c2ccc(C)c(S(=O)(=O)N(C)C)c2)c2ccccc12", "hERG current change (%, negative = inhibition) at 1uM": -53.6}
{"compound": "CC(=O)c1ccc(Nc2cc(C)nc3ccc(C)cc23)cc1", "hERG current change (%, negative = inhibition) at 1uM": -53.2}
{"compound": "COc1ccc(/C=C2/C(=O)NC(=O)N(c3ccc(C)c(C)c3)C2=O)cc1CN1C(=O)c2ccccc2C1=O", "hERG current change (%, negative = inhibition) at 1uM": -3.04}
{"compound": "CCOC(=O)N1CCN(C(=O)c2sc3nc(-c4ccc(F)cc4)cn3c2C)CC1", "hERG current change (%, negative = inhibition) at 1uM": -22.3}
{"compound": "CCn1c(SCc2nc(CC(=O)Nc3ccccc3OC)no2)nnc1-c1cccs1", "hERG current change (%, negative = inhibition) at 1uM": -19.1}
{"compound": "COC(=O)CSc1nnc(-c2ccoc2C)n1-c1ccc(OC)cc1", "hERG current change (%, negative = inhibition) at 1uM": 8.81}
{"compound": "Fc1ccccc1CNc1ccc(Cl)cc1", "hERG current change (%, negative = inhibition) at 1uM": 12.8}
{"compound": "C=CCn1c(SCC(=O)N2CCCCC2)nc(O)cc1=O", "hERG current change (%, negative = inhibition) at 1uM": 4.63}
{"compound": "Cc1ccccc1NC(=O)CCN1CCN(C/C=C/c2ccccc2)CC1", "hERG current change (%, negative = inhibition) at 1uM": -72}
{"compound": "COc1ccc(C2=NS(=O)(=O)N(C)C(C(=O)N3CCC(C(N)=O)CC3)=C2)cc1", "hERG current change (%, negative = inhibition) at 1uM": -8.49}
{"compound": "CC1CCCCC1NC(=O)CN1C(=O)CSc2cc(S(=O)(=O)N3CCCCCC3)ccc21", "note": "(stereo not shown)", "hERG current change (%, negative = inhibition) at 1uM": 7.3}
{"compound": "CCOC(=O)C1(CC2CCCCO2)CCN(Cc2c(C)cc(C)cc2-n2cccn2)CC1", "note": "(stereo not shown)", "hERG current change (%, negative = inhibition) at 1uM": -84.1}
{"compound": "COc1nc2ccccc2c(=O)n1-c1ccc(C)cc1", "hERG current change (%, negative = inhibition) at 1uM": 7.4}
{"compound": "CC1CCCN(CC(=O)Nc2ccc(S(=O)(=O)N3CCCCCC3)cc2)C1", "note": "(stereo not shown)", "hERG current change (%, negative = inhibition) at 1uM": -1.45}
{"compound": "CCOC(=O)N1CCN(C(=O)Nc2ccc3nc(C)c(C)nc3c2)CC1", "hERG current change (%, negative = inhibition) at 1uM": 4.44}
{"compound": "O=C(CCn1c(=O)c2sccc2n(Cc2cc(=O)n3ccccc3n2)c1=O)NCc1ccco1", "hERG current change (%, negative = inhibition) at 1uM": -25.1}
{"compound": "COc1ccc(CCc2nc(-c3cccs3)no2)cc1", "hERG current change (%, negative = inhibition) at 1uM": 5.28}
{"compound": "COc1ccc(CN2CCC(C(=O)N3CCN(c4ccccc4F)CC3)CC2)cc1OC", "hERG current change (%, negative = inhibition) at 1uM": 3.9}
{"compound": "OC(COc1ccccc1)CN1CCN(C(c2ccccc2)c2ccccc2)CC1", "note": "(stereo not shown)", "hERG current change (%, negative = inhibition) at 1uM": -24.1}
{"compound": "O=C(c1ccco1)N1CCN(C(=O)C2CC(=O)N(c3ccccc3)C2)CC1", "note": "(stereo not shown)", "hERG current change (%, negative = inhibition) at 1uM": -1.56}
{"compound": "O=C(O)C(=O)O.c1ccc(-c2ccccc2OCCCN2CCCCC2)cc1", "hERG current change (%, negative = inhibition) at 1uM": -69.1}
{"compound": "CC(=O)c1ccccc1OCC(O)CN1CCN(CCN2C(=O)c3cccc4cccc(c34)C2=O)CC1", "note": "(stereo not shown)", "hERG current change (%, negative = inhibition) at 1uM": -73.5}
{"compound": "CCN(C(=O)C1=COCCO1)c1nc2c(C)cccc2s1", "hERG current change (%, negative = inhibition) at 1uM": 0.721}
{"compound": "CCOc1ccc(S(=O)(=O)NN=C2CCN(C(C)=O)CC2)cc1", "hERG current change (%, negative = inhibition) at 1uM": 2.55}
{"compound": "O=C(Nc1ccc(-n2ccc(C(F)(F)F)n2)cc1)Nc1cccc(Cl)c1", "hERG current change (%, negative = inhibition) at 1uM": 11.3}
{"compound": "COc1ccc(CN2CCC(Oc3cc(C(=O)NC4CC4)ccc3OC)CC2)c(O)c1", "hERG current change (%, negative = inhibition) at 1uM": -87.5}
{"compound": "COc1ccc(Cl)cc1C(=O)Nc1ccccc1N1CCN(C)CC1", "hERG current change (%, negative = inhibition) at 1uM": -70.4}
{"compound": "CCOC(=O)Cn1ncc2c3ccccc3n(CC(=O)OCC)c2c1=O", "hERG current change (%, negative = inhibition) at 1uM": 13.4}
{"compound": "Cc1cccc(OCC(=O)N2CCOCC2)c1", "hERG current change (%, negative = inhibition) at 1uM": 17.1}
{"compound": "Cc1c2ccccc2nc2c(F)c(N(C)C)c(F)c(F)c12", "hERG current change (%, negative = inhibition) at 1uM": 19.7}
{"compound": "Cc1c(NC(=O)c2ccc(Cl)s2)c(=O)n(-c2ccccc2)n1C", "hERG current change (%, negative = inhibition) at 1uM": 8.57}
{"compound": "O=c1c2ccccc2nc(CSc2ncnc3nc[nH]c23)n1-c1cccc(C(F)(F)F)c1", "hERG current change (%, negative = inhibition) at 1uM": -2.15}
{"compound": "O=C(NCC1CCN(C(=O)c2ccc([N+](=O)[O-])cc2)CC1)c1ccc([N+](=O)[O-])cc1", "hERG current change (%, negative = inhibition) at 1uM": -74.6}
{"compound": "Cc1ccc(C)c2[nH]c(=O)c(CN(CCN3CCCC3)C(=O)Nc3ccc(F)cc3)cc12", "hERG current change (%, negative = inhibition) at 1uM": -76.6}
{"compound": "Cc1cc(C)c2cc(CN(Cc3ccc4c(c3)OCO4)Cc3nnnn3Cc3ccco3)c(=O)[nH]c2c1", "hERG current change (%, negative = inhibition) at 1uM": 10.8}
{"compound": "Cc1cccc(C)c1NC(=S)NN(Cc1ccccc1)c1ccccc1", "hERG current change (%, negative = inhibition) at 1uM": 10.3}
{"compound": "CC(C)c1ccccc1NC(=O)COC(=O)CNC(=O)c1ccc(Br)cc1", "hERG current change (%, negative = inhibition) at 1uM": 11}
{"compound": "COc1ccc(CN2CCCC(C(=O)c3ccc(Cl)cc3)C2)cc1Cn1cncn1", "note": "(stereo not shown)", "hERG current change (%, negative = inhibition) at 1uM": -59.9}
{"compound": "CC(O)C[NH+]=c1cc(-c2ccccc2)oc2ccc(Cl)cc12.F[B-](F)(F)F", "note": "(stereo not shown)", "hERG current change (%, negative = inhibition) at 1uM": -57}
{"compound": "CN(C)C(=O)c1cc(C(=O)c2ccc(F)cc2C(F)(F)F)c[nH]1", "hERG current change (%, negative = inhibition) at 1uM": 14.3}
{"compound": "CC(Nc1nc(N2CCCC2)nc2ccccc12)c1ccccc1", "note": "(stereo not shown)", "hERG current change (%, negative = inhibition) at 1uM": -84.6}
{"compound": "Nc1nc(CN2CCN(C(c3ccccc3)c3ccccc3)CC2)nc(Nc2ccccc2)n1", "hERG current change (%, negative = inhibition) at 1uM": 10.2}
{"compound": "Fc1ccc(NC(=S)NCCN2CCOCC2)c(F)c1F", "hERG current change (%, negative = inhibition) at 1uM": 12.2}
{"compound": "COc1ccc(C(=O)C2CCCN(C(=O)CCc3ccccn3)C2)c(C)c1", "note": "(stereo not shown)", "hERG current change (%, negative = inhibition) at 1uM": 9.98}
{"compound": "O=C(O)C(=O)O.c1ccc(COc2ccc(OCCCNC3CCCC3)cc2)cc1", "hERG current change (%, negative = inhibition) at 1uM": 8.41}
{"compound": "Cc1ccc(OCC(O)Cn2c(=N)n(Cc3ccccc3)c3ccccc32)cc1.Cl", "note": "(stereo not shown)", "hERG current change (%, negative = inhibition) at 1uM": -61}
{"compound": "COc1ccc(/C=C/c2c([N+](=O)[O-])c(=O)n(C)c(=O)n2C)cc1OC", "hERG current change (%, negative = inhibition) at 1uM": 5.36}
{"compound": "O=C(COC(=O)Cc1cccc(C(F)(F)F)c1)NC1CC1", "hERG current change (%, negative = inhibition) at 1uM": 10.7}
{"compound": "COc1ccc(NC(=O)CN2CCN(c3ccc(F)cc3)CC2)cc1", "hERG current change (%, negative = inhibition) at 1uM": 7.86}
{"compound": "CCCc1ncc(CN2CCCCC2C(=O)Nc2ccc(Oc3ccccc3)nc2)cn1", "note": "(stereo not shown)", "hERG current change (%, negative = inhibition) at 1uM": 12.1}
{"compound": "COc1ccc2nc(C)cc(N3CCOCC3)c2c1", "hERG current change (%, negative = inhibition) at 1uM": 7.31}
{"compound": "Cc1ccc(NC(=O)CCc2ccc(C)o2)cc1", "hERG current change (%, negative = inhibition) at 1uM": 7.21}
{"compound": "O=C(NC1CCCCC1)N1CCC(c2nc3ccc(Cl)cc3[nH]2)CC1", "hERG current change (%, negative = inhibition) at 1uM": 6.29}
{"compound": "O=C(CCc1ccccc1)Nc1sc2c(c1C(=O)O)CCCC2", "hERG current change (%, negative = inhibition) at 1uM": 20.1}
{"compound": "CN(C)CCNc1oc(COc2cccc(Cl)c2)nc1C#N", "hERG current change (%, negative = inhibition) at 1uM": -4.66}
{"compound": "CC(=O)N1CCN(C2=NC(=O)C(=C3CCCCC3)S2)CC1", "hERG current change (%, negative = inhibition) at 1uM": -2.21}
